# This is a sample that favours compounds with a hit; in the whole collection about 11% have one here.
# Tau fibril ThT: tau fibrillization inhibition (ThT binding); P10636; AID 1460; Potency, µM (highest dose often 57.4 µM), without a hit: top-dose activity, negative = inhibition, usual class: inhibitors; recombinant tau K18 P301L, heparin-induced fibrillization, ThT fluorescence; 270,000 compounds, 2.1% hits; also: potency is read from the fitted curve at half-maximal effect; nearly all actives have a fitted effect of over 55% in size
# Target sequence (P10636 561-689 P618L limits assumed): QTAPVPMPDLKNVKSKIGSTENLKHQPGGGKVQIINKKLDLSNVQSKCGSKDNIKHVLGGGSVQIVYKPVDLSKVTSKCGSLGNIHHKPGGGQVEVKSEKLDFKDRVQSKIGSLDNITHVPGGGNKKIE
#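 Recombinant human tau K18 fragment […] carrying P301L, 15 uM unlabeled plus 0.24 uM Alexa 594-labeled, was fibrillized with 20 uM heparin in 100 mM sodium acetate pH 7 for 6 hr at 37 C; 30 uM ThT fluorescence read after 1 hr.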
# Tau FP inhib: tau fibrillization inhibition (FP); K18 P301L tau heparin fibrillization, Alexa594 FP, 6 h; Potency, µM (top dose mostly 57.7 µM), for inactives: top-dose activity, negative = inhibition, usual class: inhibitors; 280,000 compounds, 0.39% hits; AID 1468; also: potency is read from the fitted curve at half-maximal effect; nearly all actives have a fitted effect of over 55% in size
#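 K18 P301L tau (15 uM unlabeled/0.24 uM Alexa 594-labeled, final) + compound + heparin 20 uM final; 100 mM NaOAc pH 7; 6 hr 37 C; ThT 30 uM final added, 1 hr RT; FP ex 555/em 632 nm.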
# Tau fluor counter: counter-screen for tau fibril formation inhibitors; Potency, µM (doses to about 57.7 µM), inactives show at the top dose activity change, negative = decrease; AID 1463; tau K18 P301L Alexa594 fluorescence, heparin fibrillization; 280,000 compounds, 0.93% hits; also: potency is read from the fitted curve at half-maximal effect; nearly all actives have a fitted effect of over 55% in size
#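 Human tau K18 P301L (15 uM unlabeled, 0.24 uM Alexa 594-labeled) in 100 mM sodium acetate pH 7 with 20 uM heparin, 6 hr at 37 C. ThT 30 uM added, 1 hr ambient; Alexa 594 FP and total fluorescence read at 555/632 nm.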
# G9a block: inhibitors of human histone lysine methyltransferase G9a | G9a H3K9 monomethylation, AlphaScreen, 2 h | 350,000 compounds, 8.8% hits | Q96KQ7 | AID 504332 | Potency, µM (highest dose often 102 µM), inactives show at the highest dose activity, negative = inhibition, hits mostly inhibitors; also: potency is read from the fitted curve at half-maximal effect; nearly all actives have a fitted effect of over 75% in size
# Target sequence (Q96KQ7 913-1193 limits assumed): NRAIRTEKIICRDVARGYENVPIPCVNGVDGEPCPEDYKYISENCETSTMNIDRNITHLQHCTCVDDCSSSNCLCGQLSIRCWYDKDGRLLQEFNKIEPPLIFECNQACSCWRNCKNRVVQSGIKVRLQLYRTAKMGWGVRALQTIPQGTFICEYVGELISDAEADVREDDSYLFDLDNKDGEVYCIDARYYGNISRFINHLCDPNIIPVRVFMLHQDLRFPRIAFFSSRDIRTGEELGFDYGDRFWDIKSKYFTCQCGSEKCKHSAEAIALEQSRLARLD
#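 G9a (20 nM) preincubated 15 min RT with compounds, then 500 nM biotinylated H3K9 peptide and 20 uM SAM added; 2 h RT reaction. Monomethyl-H3K9 product detected by AlphaScreen with anti-H3K9me1 antibody, streptavidin donor and anti-rabbit IgG acceptor beads.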
# FBPA coupling cs: counter-screen for Giardia aldolase inhibitors: coupling enzyme system; 290,000 compounds, 0.67% hits; AID 2472; coupling enzyme system counterscreen, AmpLite Red fluorescence; activity change, negative = inhibition, % at 58.2 µM, hits read low; in the data active = activity change below about -30%
#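 Fluorescence at 525 nm excitation and 598 nm emission measured inhibition of the coupled detection system without aldolase. Compounds (at 57.5 uM final) were preincubated 10 min at room temperature with coupling enzyme reagent before a 20 min substrate/AmpLite Red step.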
# Sfp inh: inhibitors of Bacillus subtilis Sfp phosphopantetheinyl transferase. Q9F4F7. Biochemical Sfp PPTase activity, qHTS. Potency, µM, for inactives: largest response in the series, negative = inhibition, most hits filed as inhibitors. 310,000 compounds, 3.5% hits;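 also: the enzyme is Sfp with the accession as filed and its product quenches rhodamine fluorescence; potency is read from the fitted curve at half-maximal effect; 0% = enzyme reaction without inhibitor and -100% = no enzyme wells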
#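 Fluorescence-quenching assay with 15 nM Sfp, 5 uM rhodamine-CoA and 12.5 uM BHQ-2-labelled ybbR peptide in pH 7.6 Hepes/MgCl2 buffer. Enzyme was pre-incubated with compound for 15 min at room temperature. Rate was taken from the 30-min fluorescence change (525/598 nm).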
# An asterisk follows results filed as active; ? = inconclusive; · = no result given; ! = a repeat was not active; [ ] = dose if it differs, or a comment. Unless noted, calls follow the shape of the dose curve; as a rule, active = well fitted curve in the direction sought with a large enough effect; inconclusive = small, poorly fitted or top-dose-only effect, or another doubt; inactive = no such curve, though single readings can be large; an effect the other way counts as inactive or inconclusive. Unless noted, % is scaled to controls: 0 for no effect and ±100 for the full control effect.
SMILES,Tau fibril ThT,Tau FP inhib,Tau fluor counter,G9a block,FBPA coupling cs,Sfp inh
OCCCc1ccc(O)c(O)c1,?,-9.3%,-10.4%,-122.0%[59 µM],-7.4,50.1µM*
c1ccc2c(CCNCc3ccc4c(c3)OCO4)c[nH]c2c1,3.0%,2.4%,5.8%,?,-11.0,35.5µM*
COc1ccc(CNCCc2ccc(Cl)cc2)c(OC)c1OC,·,·,·,35.5µM*,-0.6,0.9%
CC([C@H](O)c1ccccc1)N(C)C (some centres not stated),-7.4%,-2.2%,-3.0%,?,5.1,18.4%
CCCN1CCC[C@@H]2Cc3nc(N)ncc3C[C@H]21,-9.7%,-10.1%,-18.4%,10.6µM*!,·,·
CC(C)c1ccc(N2C(=O)NC(=O)/C(=C/C=C/c3ccco3)C2=O)cc1,14.1µM*,14.1µM*,-28.9%,50.1µM*,3.0,-11.9%
CC/C(=N\Nc1ccccc1)c1c(O)n(-c2ccc(OC)cc2)c(=O)[nH]c1=O,?,3.4%,-24.2%,39.8µM*,0.4,?
CCOC(=O)C1CCN(C=C2C(=O)N(C)C(=S)N(C)C2=O)CC1,-16.0%,2.5%,-2.3%,-4.5%[59 µM],6.2,-3.9%
C=C(C)C1CNC(C(=O)O)C1CC(=O)O (configuration not stated),-0.1%,-1.1%,-6.6%,·,3.9,-29.1%
CCOc1ccccc1N=C1SCCCN1C,5.1%,-4.5%,3.2%,5.01µM*,0.5,-12.4%
COC(=O)c1ccc(N2C(=O)CC(N3CCC(n4c(=O)[nH]c5ccccc54)CC3)C2=O)cc1 (configuration not stated),-11.7%,-2.7%,-6.3%,?,3.4,-0.4%
CCOc1ccc(NC(=O)CN(c2ccc(Cl)cc2C)S(=O)(=O)c2ccccc2)cc1,-15.6%,-22.5%,?,-41.6%[59 µM],·,·
Cc1ccsc1C(=O)C1CCCN(Cc2ccccc2O)C1 (configuration not stated),-1.3%,7.0%,-1.7%,·,-0.2,7.5%
Cc1ccccc1N1C(=O)/C(=C/c2ccco2)C(=O)NC1=S,·,·,·,1.78µM*,-1.0,20µM*
O=C1NC(=O)N(C2CCCCC2)C(=O)C1C1c2ccccc2C(=O)N1Cc1ccccc1 (configuration not stated),-10.1%,1.3%,1.3%,56.2µM*,3.5,2.4%
CN(C)CCN(Cc1ccccc1)c1ccnc(N(C)C)c1C#N,4.7%,-1.0%,2.4%,7.94µM*,-0.6,-16.0%
COc1ccc(O)c(CN2CCCC(C(=O)c3sccc3C)C2)c1 (configuration not stated),-12.5%,2.7%,-19.4%,50.1µM*,-8.0,4.1%
O=C1NC(=O)C(=Cc2csc3ccccc23)C(=O)N1,?,0.2%,-17.2%,8.91µM*,0.8,17.8µM*
CC(=O)OC1C[C@@]2(C)C(c3ccoc3)C[C@H]3O[C@@]32[C@@]2(C)C(=O)C(O)=C3C(C)(C)C(=O)C=C[C@]3(C)C12 (some centres not stated),8.91µM*,?,-17.0%,-42.0%[2.33 µM],-3.0,-3.2%
CCOc1ccc(C(C)=O)cc1Cc1c(O)[nH]c(=S)[nH]c1=O,·,·,·,·,-1.6,44.7µM*
CC(=O)OC1CC(OC(C)=O)[C@]2(C)C(CC(OC(C)=O)[C@]3(C)C2CC[C@@]2(C)C(c4ccoc4)C[C@H]4O[C@]432)C1(C)C (some centres not stated),-1.5%,-7.4%,-12.6%,-27.3%[2.33 µM],-0.2,-17.9%
CCc1ccc(-n2nc(C)c3c(C(=O)NCCc4ccc(OC)c(OC)c4)cc(C)nc32)cc1,?,2.2%,-29.0%,4.8%[59 µM],·,·
CSc1ncc(/C=C2/C(=O)NC(=O)N(c3ccc(Cl)cc3)C2=O)cn1,?,?,-18.5%,8.91µM*,-0.9,56.2µM*
COc1ccc(NC2CC(=O)N(C(C)C)C2=O)cc1 (configuration not stated),?,-0.1%,-13.1%,22.4µM*,-22.9,5.9%
NC(N)=NN=Cc1c(Cl)cccc1Cl,0.5%,1.4%,-1.5%,10.3%[21.5 µM],-1.0,0.8%
SMILES,Tau fibril ThT,Tau FP inhib,Tau fluor counter,G9a block,FBPA coupling cs,Sfp inh
O=C1NC(=O)N(c2ccccc2)C(=O)/C1=C\C=C\c1ccccc1,11.2µM*,?,-21.8%,·,-2.2,15.8µM*
FC(F)(F)Oc1ccc(NC2=NCCCS2)cc1,·,·,·,-8.2%,-1.5,8.6%
CCOc1ccc(N2C(=O)/C(=C\c3cccs3)C(=O)NC2=S)cc1,?,?,7.5%,7.08µM*,-2.0,12.6µM*
CCOc1ccc(CCNC(=O)c2ccc(-n3c(C)cc4c3CCCC4)cc2)cc1OCC,?,-12.0%,-15.7%,-1.3%[59 µM],·,·
NC(N)=NOCCC(N)C(=O)O (configuration not stated),-1.8%,0.1%,-3.1%,29.9µM*!,1.0,-0.2%
N#Cc1ccc(CN2CC[C@@]3(CCCNC3)C2)cc1,·,·,·,-9.7%[12.7 µM],-1.2,4.9%
CC(=O)N1N=C(c2cccnc2)CC1c1ccccc1O (configuration not stated),-8.3%,-0.4%,-8.1%,4.0%,2.0,12.5%
CN1C[C@@H](CS(=O)(=O)N(C)C)C[C@@H]2c3cccc4c3c(cn4C)C[C@H]21,-6.7%,-0.9%,-7.8%,18.6%[12.7 µM],·,·
Cn1c(O)c(C(=Nc2ccccc2)SCc2ccc(Cl)cc2)c(=O)n(C)c1=O,?,?,-9.9%,?,-3.8,44.7µM*

# Bioassay records as filed in PubChem BioAssay.
